Assay results: PubChem BioAssay AID485298 (National Center for Advancing Translational Sciences (NCATS), 2010)
The whole screen tested about 320,000 compounds, of which about 740 (0.23%) were called active. About 2% were inconclusive and are not listed. The full list was thinned out, with actives kept by preference. Values without a mark were called inactive. Calls come from the whole dose curve; as a rule, active = well fitted activation curve with a large enough effect; inconclusive = small, poorly fitted or top-dose-only effect; inactive = no such curve, though single readings can be large or run the other way.

experiment: qHTS Assay for Small Molecule Inhibitors of Mitochondrial Division or Activators of Mitochondrial Fusion; note: nearly all actives have a fitted effect of over 45% in size; for growth rescue (activation): % of control where 0% means no effect; conditions: S. cerevisiae fusion-defective mutant growth rescue, CellTiterGlo 48 h; series mostly up to 46.1 µM; growth rescue (activation): at the top concentration
From the text: NIH Chemical Genomics Center [NCGC] NIH Molecular Libraries Probe Production centers Network [MLPCN] MLPCN Grant: MH081279-01 Assay Submitter (PI): Jodi M. Nunnari NCGC Assay Overview: The budding yeast S. cerevisiae is a powerful system to study mitochondrial fusion. Unlike other organisms, yeast cells without functional mitochondrial DNA (mtDNA) can be propagated and studied as long as they maintain a mitochondrial compartment and are provided with a fermentable carbon source. When mitochondrial fusion is blocked in yeast, mitochondrial tubules rapidly fragment and division continues unopposed. Under conditions where fusion is compromised in mammalian cells, nearly identical changes in mitochondrial structure have been observed. Thus, these findings indicate that steady state mitochondrial structure in cells is a characteristic and specific indicator of fusion activity. Mounting evidence has pointed to a connection between mitochondrial dynamics and apoptosis in mammalian cells. These studies indicate that in mammalian cells mitochondrial dynamics are more integrated into cellular processes than in yeast cells and have evolved not only to distribute the organelle but also to aid in the regulation of cellular homeostasis. Mitochondrial fusion proteins attenuate apoptosis by inhibiting the release of cytochrome c from mitochondria, in part by controlling cristae structures. Thus, small molecules that inhibit mitochondrial […] may promote apoptosis and potentially act as novel chemotherapeutics and stimulation of apoptosis has become an attractive target of anti-cancer therapies. To identify inhibitors of mitochondrial division, we exploit the growth phenotypes of mitochondrial fusion-defective mutants. The temperature sensitive fusion alleles, such as fzo1-1 and mgm1-5, cause mitochondrial membranes to fragment in cells under non-permissive conditions and cells lose mtDNA, and are unable to grow in the presence of non-fermentable carbon source glycerol. Inhibiting mitochondrial division rescues growth. We have developed and optimized a luminescence cell viability assay in 1536 well format for the identification of inhibitors in the yeast mitochondrial fusion-defective assay.
The yeast glycerol stocks where kindly supplied by the laboratory of Dr. Jodi Nunnari, University of California, Davis. All yeast glycerol stock solutions were stored in single use aliquots at -80C. The CellTiterGlo luminescence reagent, containing luciferase and luciferin, were purchased from Promega, and the reagents were stored according to manufacturer's instructions. The Buffer components for the YPEG yeast growth medium were purchased from Sigma-Aldrich (St. Louis, MO). YPEG growth medium: 1% (w/v) yeast extract, 2% (w/v) Bacto-peptone, 3% Ethanol, 3% glycerol, 0.4mM Tryptophan, 0.36mM Adenine. qHTS Assay Protocol: 1.#Dispense 2.5 ul yeast growth medium per 1536 well plate. 2.#Transfer 23 nl per well of compound to plate. 3.#Dispense 2.5 ul yeast solution at appropriate seeding density per well. 4.#Incubate for 48 hours at 37C. 5.#Dispense 5 ul of CellTiterGlow solution per well. 6.#Incubate at ambient for 10 minutes. 7.#Read using bio-luminescence protocol on Viewlux.
Potency is the fitted concentration of half-maximal effect.

Row | SMILES | Potency | growth rescue (activation)
1 | CC(=O)NBr |  | 1.86%
2 | c1ccc2c(c1)[I+]c1ccccc1-2 | 0.291 µM (active) | 
3 | Clc1ccc2nc3c(c(-c4ccccc4)c2c1)CNCC3 |  | -2.55%
4 | Cc1nn(Cc2ccccc2Cl)c(Cl)c1C(=O)OC(C(=O)NC(N)=O)C(C)C (stereo not given) |  | 0.455%
5 | C=CCN1CCC23c4c5ccc(O)c4O[C@H]2C(=O)CC[C@@]3(O)C1C5 (stereo not given in full) |  | -26.3%
6 | CC1=CC(=Cc2sc3ccccc3[n+]2C)C=C(C)O1 |  | 0.11%
7 | N[C@@H](Cc1c[nH]c2ccccc12)c1nnc(SCc2c(F)cccc2Cl)o1 |  | -0.901%
8 | O=C(COc1ccc2ccccc2c1)N1CCN(Cc2ccncc2)CC1 |  | -0.612%
9 | O=C1NC(=O)C(CCc2ccccn2)(Cc2cccc(Cl)c2Cl)C(=O)N1c1ccc(Br)cc1 (stereo not given) | 11.2 µM (active) | 
10 | C=CCN1C(=O)C2(C(C(=O)OCC)=C(N)Oc3c2c(=O)oc2ccccc32)c2ccccc21 (stereo not given) |  | 16.6%
